In all, about 53,000 sequences went through this assay and about 3,700 (7%) were called active. Many of the other results were omitted from the sample, so actives are more common in it than they were. Unmarked numbers belong to inactive results.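 The calls were made as follows: active = gene knockdowns whose robust z-score for IL-1 alpha signal is at least 2 or at most -2, so actives lie on both sides; inactive = the rest.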
assay: Components of the Cytosolic LPS Sensing Pathway: Gene Identification via Genome-wide siRNA Screen; details: RAW264.7 macrophages, IL-1a HTRF, actives lie on both sides, screened at 100 nM (by protocol), cells primed 5 h with Pam3CSK4 first;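 also: robust z of the log signal after scaling to non-targeting control siRNA wells of the plate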
Outline: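 RAW264.7 mouse macrophages reverse-transfected with single siRNAs (100 nM final) for 48h, primed with Pam3CSK4 for 5 hours, then transfected with LipidA for 24 hour. Supernatant IL-1a read by HTRF; values normalized to negative-control median, log-transformed robust z-scores.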

Sequence | z-score
GGAUCAGAGAAGGAAAAAATT against Hspa12a | -1.98
GCACUACACCUCCAGUUCGTT against Gne | 0.164
CCUACCAGUUCCUAUUUAGTT against Alas2 | 0.452
GGAUCUUCUUCUAUCAGUCTT against Ncf4 | 0.487
GGACCGUAUCCCAAAAGAUTT against Klf1 | -0.968
AAAGCGCAUUCACAAAAAUTT against Olfr1453 | 0.197
GGAAAACAGUGGUAGCUUATT against Cnp | 0.187
GUUCUUAUAUAGGAUUGUGTT against Xkr9 | -0.782
GGACAUGAAGAUCAAGUCCTT against Rps2 | -0.109
GGAUGAAAGUUGUAUGUAUTT against Ctsk | -0.606
GGUUUGGAUGUGAAACAAGTT against Myot | -0.861
GGAUCCUAAAACUGAGGAATT against Crtc2 | 0.22
GGUCAACCUAAACCAGCAGTT against Csn1s2a | -0.182
GGAUGUGAUGAAGUUGGCCTT against Olfr78 | -1.96
GGCUUGUUUUGCCCAGAUGTT against Olfr398 | -2.94 (active)
GCGGAUUUACACCUUAUCUTT against Bpi | -1.15
GGAUGUGUUAUCGGUGCUCTT against Mup21 | -0.303
GGACACAGGACUCUACACCTT against Psg16 | 0.293
GGACACAGAUUAAUCAAGATT against Iftap | 0.144
GCUCAGAAAUCGGCUCAGATT against Ssbp2 | -1.66
CCAUUGUGAUCAAGAUAAATT against Cggbp1 | -0.35
CCGUUCCAUCAUUAAGACCTT against Tssk2 | 0.359

Sequence | z-score
GGUACAGAACAUGUUCUAATT against Klf4 | 1.18
UGAGGAGAGUUUCCGAGUGTT against H2-Q6 | -0.0985
GGCAGGUUUUUGAACUGGUTT against Olfr725 | 2.28 (active)
GGCCAAGAAAAAAGAAAGATT against Slc22a2 | 0.126
GCCCAAUCAAAAAAUGGUGTT against Zyx | -0.0505
GGACAGAGCGUGCACUAGATT against Slc66a1 | -1.32
CCACAUGAGUGGACCUACGTT against Arid3c | -1.33
GCUGGAUGUGAAAAGAGCGTT against Aktip | -0.00618
GGAUAUUAUGUCUUUGCUATT against Ints2 | 0.499
GCUAACAAAUGUCAGCAUGTT against Popdc3 | 0.319
GGAUUCCAAUUUUAUUCCATT against Brca1 | 1.57
CCUAACCAAGAUCCAAUCUTT against 6330549D23Rik | -2.85 (active)
GGAGAUGAGGAAGCUCUUCTT against Usp4 | -0.747
GCCGUUACUGAGCUGAAAUTT against Allc | -0.866
CGAAUGUCCUGGAAGCAAATT against Olfr142 | -0.0904
GGAAGUAGAGCUUCAAAUGTT against Cdkl2 | 2.8 (active)
GGGCACUGGAACAGAUUUUTT against Ccnh | 4.27 (active)
CCUACAGAGGUGCCAUUGUTT against Naa60 | -0.244
CCGUGGACUAUAACAACUCTT against Mgat5b | 1.61
CCAAUCCAAACGAAGUUAATT against Rgs9 | -0.977
GGAGAAAGCAGAAAUUGAATT against Mfap1a | -1.31
GGGAGCAACUGUGUCAAAUTT against Tspan10 | 1.06

Sequence | z-score
GGAUACAGUUAAGAGAUAUTT against Xpr1 | -1.34
GCAGCAGGAAGGAUCAUUCTT against Ly6h | -0.0488
GCUUGCUAAGAUUGAGUAUTT against Cerkl | -0.928
GCUCUGUUGUGGAUGCAAUTT against Lonrf2 | 0.859
GGCUGAAUAAAAUAAGUGUTT against Adra1a | -1.1
GGUGAUUCGUCAGAAGCUGTT against Gpr84 | -0.61
GGAACAAAACAAAUAGCUATT against Vstm2a | 1.79
GCAUUCAUUGAUCAAUUCUTT against Zbtb6 | 2 (active)
GCCAAUAAAGUCGGUGAAATT against H2aj | -0.244
CCAAGAUCGAUCAUUUUGGTT against Gm527 | -0.794
CCUCUACAUCCAGGAAUGATT against Map4k1 | -0.546
GGCAAUACAAACAAGUUCUTT against Klhdc2 | 1.05
CCAUUAAGAUCCGAAGUAUTT against Lrrc58 | -0.36
GGAGAAGAUUCCAGAAGCCTT against Tcf15 | -1.42
GGAAGAAAUGCAGGUGUGGTT against Gab3 | -2.15 (active)
GUCAUCAAUCAAGUCUUGATT against Olfr1408 | -0.0822
GGAUGUCUGACACAAGUGUTT against Olfr390 | 3.42 (active)
GCGAUUAUUUCGCUUUGGATT against Pcdha12 | -0.502
CCAUAUGAGAAGAUGACACTT against Pdcl2 | -1.39
GCACUCAGCUAGGUGAAGATT against Hnrnpul1 | -0.186
GGAUUAGAGAAAUAGGGCUTT against Apol10a | -2.09 (active)
UGGCCUGAUCAUGAACAGUTT against S100a7a | 1.21

Sequence | z-score
CCCAAACAGACUAGAUCCGTT against Rab20 | 3.37 (active)
CCCUAUUGAUUCAACUUGGTT against Samt4 | 0.253
GGAGUAUAACUAUGGCUUCTT against Mvb12a | 0.689
GGUCGAAGUAUUGGAAAAUTT against Hesx1 | -1.71
GGAAGAUGACAGUGCUGUATT against Utp25 | -0.868
CCAGAUUCCUCUUGGCCGATT against Spryd7 | 0.36
GGACAGGUGAAGAUAAGUATT against Mug2 | -0.704
GGGACCACCUUGAACACUATT against Slc52a3 | 1.81
GCUCGAUAUUUUGAAGUCCTT against Cntd1 | 0.693
GGAUGUGGAAUCAUGCUAUTT against Tnpo3 | 2.41 (active)
GGAACACUGUAUCUUACGGTT against Mtmr6 | 0.599
GGGAAGAGUGGUGCAAUGATT against Olfr155 | 0.835
GGUGUUAAUCCAGUUCAAUTT against Bbs12 | 2.26 (active)
GCUUUACUCCAGAUGGAUCTT against Chaf1b | 3.23 (active)
GGUGAAACAGCGAAUAGGUTT against Zfp428 | -0.168
GGUUGUGGACACAUCCAAATT against Aacs | 2.08 (active)
GGUAACCAUGAUGAUGACATT against Tmem38b | -2.05 (active)
GGAUGUGGAGUCACUGAUGTT against Ccdc91 | -0.863
GCUUAGAUCACCUAAUGACTT against Parp3 | 1.18
GGAACAUCAAGGGAAUUAUTT against Zfp638 | 2.36 (active)
CGUCCUAGGAAUCUACUUUTT against Itgad | 2.63 (active)
GGCACCAAGCUCGAUGAUGTT against Sh3gl2 | -1.41

Sequence | z-score
GGUUCCUAUACCCAACGGUTT against Mrgpra7 | -1.07
GGACAUAGUCUGAGGCAAGTT against Ost4 | -1.34
GGAAAUCUCAGAAAUCAAATT against Pmf1 | -1.15
GGAGAACCAGAUCCUGAUCTT against Mypop | 0.511
GCUCAGCUGUGGGUAAUACTT against Raver2 | -2.77 (active)
GGAACAUGACAUUUUUGUCTT against Smdt1 | -0.561
CAAGAAGGUCAUGUUAUUGTT against Olfr106-ps | 0.495
GAGAUGGAAAGUGGUUUCUTT against Olfr1226 | 0.543
GGCUAGAAAACCUCUAUCUTT against Lrrc18 | -2.11 (active)
GAGUUGGCUCGAAACUGCCTT against Fbxl15 | 3.54 (active)
GGACAUGGAACUGGAUGAATT against Ciita | -2.49 (active)
GGUAGAAUACGUGUUCCUGTT against Cacna1f | 2.79 (active)
GGCCGUGUUAAGGAAUCUGTT against Cidea | 0.653
GGUGCAAUCGUGUUGAGCUTT against Dap3 | 1.06
CCUGAUGCCAGUUAACAGUTT against Rcan1 | 0.516
GGUGUUACAUAUGAGGAAUTT against Ociad1 | 1.61
GCCUCCUAUCCUGGGAAGATT against Prss3 | 2.54 (active)
CCCUGUAUAUAUUUGCUGATT against Clca3a2 | 2.78 (active)
GGUUAACAUUUUCAGUCAUTT against Itga2 | -0.986
GAGCUUCUGGCUGAGAUAATT against Espn | -0.388
